The results in this text go back to PubChem BioAssay AID623870 (Broad Institute, 2012).

Screen size: about 390,000 compounds; about 2,600 (0.67%) were called active.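 The calls were made as follows: active = mean inhibition of replicates at least 50% and at least half of replicates each reaching 50%; inconclusive = half or more replicates reach 50% but mean below 50%; inactive = the rest.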 What follows is part of a selection rich in actives, with near analogues and random picks from the rest.

The term inhibition denotes the relative decrease from the control value, in per cent.

This experiment deals with Transforming acidic coiled-coil-containing protein 3 (Homo sapiens) (UniProt Q9Y6A5). Nature of the experiment: disruptors of ARNT/TACC3 protein interaction, primary screen, biochemical, AlphaScreen, single concentration (AID 623870).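 Also: 0% = complete ARNT plus TACC3 wells and 100% = ARNT alone without TACC3.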 Conditions: AlphaScreen His-ARNT PAS-B/GST-TACC3 binding, luminescence; at 9.99 µM; hits give high values; TACC3 fragment carries E629A point mutation.
As to `COc1ccc(Cc2nnc(SCC(=O)Nc3ccc(C)c(Cl)c3)[nH]c2=O)cc1`, the inhibition is -0.289% (inactive).

On to `N/C(=N\OC(=O)Cc1ccc([N+](=O)[O-])cc1)c1ccccn1`, for which the inhibition was 55.4% (active). In the case of `Fc1ccc(-c2ccc(CNCc3ccccn3)o2)cc1Cl`, the inhibition is 59.1% (active). For `CC(C)CN(C(=O)COC(=O)c1ccc2ccccc2c1)c1c(N)n(Cc2ccccc2)c(=O)[nH]c1=O` the value was -0.235% (inactive); for `CC1=NNC(=O)C1CCC(=O)N/N=C\c1cccc(Cl)c1` (stereo not given), 4.23% (inactive). For `C[C@H](CO)N1C[C@H](C)[C@@H](CN(C)CC2CCCCC2)Oc2ccc(NS(=O)(=O)c3cccs3)cc2CC1=O`, the inhibition is 8.01% (inactive). For `COC(=O)[C@@H]1[C@@H](CO)[C@@H]2Cn3c(ccc(C4=CCCC4)c3=O)[C@@H]2N1Cc1cncnc1` the value was -4.04% (inactive); for `COC(=O)C1=C(C)Nc2ncnn2C1c1cccnc1` (stereo not given), 18.7% (active); for `CCCNC(=O)[C@H]1[C@H](CO)[C@H]2Cn3c(ccc(C4=CCCC4)c3=O)[C@H]2N1C(=O)CC`, -1.64% (inactive).

On to `CCc1nnc(NC(=O)CCN(c2ccc(C)cc2)S(=O)(=O)c2ccccc2)s1`, for which the inhibition is 2% (inactive). For the compound `C[C@@H]1CN([C@@H](C)CO)C(=O)c2cc(-c3cccc(F)c3)cnc2O[C@@H]1CN(C)Cc1ccccc1`, the inhibition was 1.97% (inactive). Consider `COC(=O)CC1=NN(c2nc(C)cc(C)n2)C(=O)C1`, for which the inhibition is 13.9% (active). For `CCNC(=O)C[C@H]1CC[C@@H]2[C@H](COc3ccc(NC(=O)Nc4cccc(Cl)c4)cc3C(=O)N2C)O1` the value was 4.93% (inactive); for `O=C(N[C@@H]1CC[C@H](CCn2cc(-c3ccccc3)nn2)O[C@H]1CO)c1cnccn1`, 4.06% (inactive); for `O=C(CC1CC1)N1[C@H](CO)[C@@H]2c3ccccc3N(S(=O)(=O)c3ccc(F)cc3)C[C@@H]21`, -6.11% (inactive). To `O=C(O)c1ccc(/C=N/Nc2nc(N3CCCCC3)nc(N3CCCCC3)n2)cc1` belongs 45% (active).

`Cc1coc2c1c(C)cc1oc(=O)c(CC(=O)NCC(=O)N[C@H](C(=O)O)C(C)C)c(C)c12`: the inhibition is 2.88% (inactive). To `CO[C@H]1CN(C)C(=O)c2ccc(NC(=O)c3ccc4c(c3)OCO4)cc2OC[C@@H](C)NC[C@@H]1C` belongs -11.2% (inactive); to `C[C@H]1CN([C@@H](C)CO)C(=O)c2cc(/C=C/c3ccccc3)cnc2O[C@H]1CN(C)Cc1cccc(C(=O)O)c1`, -2.95% (inactive). To `COc1ccc(CC(=O)N/N=C(\C)c2ccccn2)cc1` belongs 65.8% (active). On to `C[C@H]1CN([C@@H](C)CO)C(=O)c2cc(NC(=O)Cn3cnnn3)ccc2O[C@@H]1CN(C)C(=O)Nc1ccccc1`, for which the inhibition was -0.158% (inactive). For `C/C(=N/N1CCN(Cc2cccc3ccccc23)CC1)c1cccnc1` the value was 3.31% (inactive). To `CN(C)Cc1cn(CC[C@H]2CC[C@H](NS(=O)(=O)c3ccccc3)[C@@H](CO)O2)nn1` belongs -3.47% (inactive). For `Cc1cccc(-n2cnc(C(=O)NNC(=S)Nc3ccccc3)c2)n1` the value was 70.3% (active); for `Cc1nc2ccccc2c(=O)n1-c1ccc(NS(=O)(=O)c2ccc(F)cc2F)cc1`, -1.59% (inactive).

Turning to `C=CCNC(=S)N/N=C/c1ccc(C)s1`, the inhibition is 3.54% (inactive). Take `O=C(NCCN1C(=O)C2C3C=CC(C3)C2C1=O)Nc1ccccn1` (stereo not given): the inhibition was 0.008% (inactive). Regarding `COc1ccc(S(=O)(=O)Nc2ccc3c(c2)CC(=O)N([C@H](C)CO)C[C@H](C)[C@H](CN(C)CC2CC2)O3)cc1`, the inhibition was -8.43% (inactive). To `COc1cc(SC#N)ccc1N=Cc1c(C)[nH]n(-c2ccc(C)cc2)c1=O` belongs 2.45% (inactive). To `N#C[C@@H]1[C@@H](c2ccc(-c3cccnc3)cc2)[C@H](CO)N1C(=O)Nc1ccc(F)cc1` belongs -8.19% (inactive); to `O=C(Nc1nnc(-c2ccco2)o1)c1ccc(S(=O)(=O)N2CCOCC2)cc1`, 79.1% (active). As to `Cc1noc(C)c1S(=O)(=O)N(C)C[C@H]1OCCCC[C@H](C)Oc2ccc(NS(=O)(=O)c3ccccc3)cc2C(=O)N([C@H](C)CO)C[C@@H]1C`, the inhibition is -5.63% (inactive). Take `CC(C)OC(=O)N(C)C[C@@H]1OCc2ccccc2-c2c(n(C)c3ccccc23)C(=O)N([C@H](C)CO)C[C@H]1C`: the inhibition is 5.73% (inactive). For `CCC(=O)N(C)C[C@H]1Oc2cc(-c3ccccc3F)ccc2S(=O)(=O)N([C@H](C)CO)C[C@@H]1C` the value was -1.89% (inactive). `Cc1ccsc1/C=N/n1c(=S)[nH]nc(C)c1=O`: the inhibition is 65.9% (active). Regarding `Cc1ccccc1Nc1nc(N)nc(CSc2nnc3ccccn23)n1`, the inhibition is -0.395% (inactive). In the case of `COc1ccc(NC(=O)N(C)C[C@@H]2Oc3ccc(NS(C)(=O)=O)cc3C(=O)N([C@@H](C)CO)C[C@@H]2C)cc1`, the inhibition is -7.68% (inactive). For `COCC#Cc1cnc2c(c1)C(=O)N([C@@H](C)CO)C[C@@H](C)[C@@H](CN(C)C(=O)Nc1ccc(OC)cc1)O2` the value was 4.88% (inactive); for `Cc1cc(C)nc(N2C(=O)CC(Cc3ccccc3)C2=O)n1` (stereo not given), -0.771% (inactive); for `C[C@@H]1CN([C@H](C)CO)C(=O)c2cccc(NS(=O)(=O)c3cccs3)c2O[C@@H]1CN(C)C(=O)Nc1cccc2ccccc12`, 26.7% (inactive). For `CN(C)C(=O)C[C@@H]1CC[C@@H](NS(=O)(=O)c2ccccc2)[C@H](CO)O1`, the inhibition was 1.05% (inactive). In the case of `COCCNC(=O)C(OC(=O)c1cccs1)c1ccc(F)cc1` (stereo not given), the inhibition was -9.93% (inactive).

As to `Cc1ccc(Oc2ccc3c(c2)C(=O)N(c2cccc4cccnc24)C3=O)cc1`, the inhibition was 1.71% (inactive). For `O=S(=O)(N[C@@H]1CC[C@@H](CCn2cc(-c3ccccn3)nn2)O[C@@H]1CO)c1cccc(Cl)c1` the value was 69.9% (active); for `CCCN(C)C[C@@H]1OCCCC[C@@H](C)Oc2ccc(NS(=O)(=O)c3c(C)noc3C)cc2C(=O)N([C@H](C)CO)C[C@@H]1C`, -10.1% (inactive). For `CN1C[C@H]2[C@@H](c3ccccc31)[C@@H](CO)N2Cc1ccccc1` the value was 2.13% (inactive); for `CCCC#Cc1ccc2c(c1)O[C@@H](CN(C)S(=O)(=O)c1cccc(OC)c1)[C@H](C)CN([C@@H](C)CO)S2(=O)=O`, 4.74% (inactive).

In the case of `Cc1ccccc1NC(=O)CSC1=NCCN1`, the inhibition is -6.23% (inactive). For `CO[C@@H]1CN(C)C(=O)c2cc(NC(=O)C3CCOCC3)ccc2OC[C@H](C)N(Cc2cccnc2)C[C@@H]1C`, the inhibition is -4.7% (inactive). On to `COc1ccccc1-c1cccc(-c2nc(C(=O)N3CCN(C)CC3)cc3c2[C@H](CCO)N([S@@](=O)C(C)(C)C)C3)c1`, for which the inhibition was 51.3% (active).

Consider `CNC[C@H]1Oc2cc(C#Cc3ccccc3)ccc2S(=O)(=O)N([C@@H](C)CO)C[C@@H]1C`, for which the inhibition was 21.9% (inactive). To `COc1ccc(S(=O)(=O)N[C@@H]2CC[C@@H](CC(=O)NCCc3ccccc3)O[C@@H]2CO)cc1` belongs -3.62% (inactive). As for `COc1cc(C(=O)NCc2ccc(-n3cccc3)cc2)cc(OC)c1OC`, the inhibition is -1.7% (inactive). For `C/C=C/c1cnc2c(c1)C(=O)N([C@@H](C)CO)C[C@@H](C)[C@H](CN(C)Cc1ccccc1)O2` the value was -2.09% (inactive); for `C[C@H](CO)N1C[C@H](C)[C@@H](CN(C)Cc2ccc(-c3ccccc3)cc2)Oc2ccc(NC(=O)CCCN(C)C)cc2CC1=O`, 31.9% (inactive).

Regarding `COc1ccc(S(=O)(=O)N(C)C[C@H]2Oc3ccc(NC(=O)CCC(F)(F)F)cc3CC(=O)N([C@H](C)CO)C[C@@H]2C)cc1`, the inhibition was 14.1% (inactive). To `COc1ccc(S(=O)(=O)N(C)C[C@@H]2Oc3ncc(C#Cc4ccc(F)cc4)cc3C(=O)N([C@H](C)CO)C[C@@H]2C)cc1` belongs -1.03% (inactive). To `Cc1c(CC(=O)NCCCCCC(=O)O)c(=O)oc2cc3occ(-c4ccccc4)c3cc12` belongs 54.3% (active). For `C[C@@H]1CCCCO[C@H](CN(C)Cc2ccc(Cl)c(Cl)c2)[C@H](C)CN([C@@H](C)CO)C(=O)c2cc(NC(=O)C3CCCCC3)ccc2O1` the value was -6.84% (inactive); for `CC(C)NC(=O)N(C)C[C@H]1OCCCC[C@H](C)Oc2ccc(NC(=O)CCCN(C)C)cc2C(=O)N([C@@H](C)CO)C[C@H]1C`, -0.512% (inactive).

For `O=C(NC[C@@H]1[C@@H](c2ccccc2)[C@H](CO)N1C(=O)C1CCC1)NC1CCCC1`, the inhibition was -6.78% (inactive).

As to `CCOC(=O)N1CCN(C(=O)C2CCN(c3ncnc4c3sc3cccc(F)c34)CC2)CC1`, the inhibition was -0.287% (inactive). Turning to `O=C(CCCN1C(=O)c2cccc3cccc(c23)C1=O)N1CCN(Cc2ccc3c(c2)OCO3)CC1`, the inhibition is -11.4% (inactive). `COc1ccc(S(=O)(=O)N(C)C[C@@H]2OCc3ccccc3-c3ccccc3C(=O)N([C@@H](C)CO)C[C@@H]2C)cc1`: the inhibition is -0.955% (inactive). To `Cc1c(CC(=O)NCC(=O)NCC(=O)O)c(=O)oc2cc3oc4c(c3cc12)CCCC4` belongs 50.6% (active).

As to `COC(=O)C[C@@H]1CC[C@@H]2[C@H](COc3ccc(NC(=O)c4ccccc4OC)cc3C(=O)N2C)O1`, the inhibition is -6.13% (inactive). To `COc1cccc(C(CC(=O)NCCN2CCOCC2)NS(=O)(=O)c2ccc(C)cc2)c1OC` (stereo not given) belongs -9.59% (inactive); to `C[C@H](CO)N1C[C@H](C)[C@@H](CN(C)C(=O)C2CCCCC2)Oc2cc(C3=CCCC3)ccc2S1(=O)=O`, 5.91% (inactive).

Take `Nc1nnnn1/N=C/c1cccc(Br)c1`: the inhibition is 3.65% (inactive).

As for `Cc1noc(C)c1NC(=O)Nc1ccc2c(c1)CC(=O)N([C@@H](C)CO)C[C@@H](C)[C@@H](CN(C)Cc1ccc(Cl)c(Cl)c1)O2`, the inhibition is -1.62% (inactive).
